Test results published in PubChem BioAssay AID651658 (Broad Institute, 2012).
In all, about 340,000 compounds went through this assay and about 5,100 (1.5%) were called active. What follows is part of a selection rich in actives, with near analogues and random picks from the rest. Values without a mark were called inactive.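 How the source made its calls: active means mean Tm shift, scaled 0 neutral to 100 positive control, at about 1.3% or above, every replicate too (limit read from the data); inconclusive means no clear call, values can overlap the other calls; inactive means the rest.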

target: Fibroblast growth factor 22 (Homo sapiens) (UniProt Q9HCT0); experiment: binders of human FGF22 protein, primary screen, FGF22 synaptogenesis inhibitor project, biophysical, thermal shift, single point (AID 651658); conditions: recombinant FGF22 thermal shift, SYPRO orange fluorescence; at 9.99 µM; hits give high values; percent of sucrose octasulfate shift, DMSO zero
Sequence (Q9HCT0 whole entry, looked up): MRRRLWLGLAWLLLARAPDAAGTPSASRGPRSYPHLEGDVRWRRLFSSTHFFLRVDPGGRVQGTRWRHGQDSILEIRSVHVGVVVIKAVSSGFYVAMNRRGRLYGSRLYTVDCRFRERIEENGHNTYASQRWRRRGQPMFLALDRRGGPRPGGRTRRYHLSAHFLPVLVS

| SMILES | activity (Tm shift, normalised) |
| --- | --- |
| Cc1ccc(S(=O)(=O)N[C@@H]2CC[C@@H](CCn3cc(C4CC4)nn3)O[C@@H]2CO)cc1 | -0.331% |
| COc1cc(Cl)c(C)cc1NC(=O)CN1CCCCCC1 | -0.091% |
| Cc1ccc(CS(=O)(=O)CCC(=O)NCc2ccc(F)cc2)cc1 | -0.138% |
| O=C(Cn1cnc2c(OCc3ccccc3)ncnc21)NCCCn1ccnc1 | 43.3% (active) |
| CCc1nnc(NS(=O)(=O)c2ccc(NC(=O)c3cccc(OC(F)(F)C(F)F)c3)cc2)s1 | 1.64% (active) |
| Cc1cc(C(=O)COC(=O)C2CC2)c(C)n1-c1ccc(F)cc1 | 0.711% |
| COc1ccccc1/C=C/CN1CCC(CO)(Cc2ccccc2)CC1 | 43.2% (active) |
| COc1ccccc1-n1c(SCC(=O)Nc2ccc(Cl)cc2)nc(O)c(Cc2ccccc2)c1=O | 43.9% (active) |
| CCOc1cc(NC(=O)Nc2ccccc2)c(OCC)cc1NC(=O)CC | -0.075% |
| CCC1(C)COC(c2ccc(OC)c(OC)c2)OC1 (configuration not stated) | -0.154% |
| COc1cccc(-c2ccc3c(c2)[C@H]2[C@H](CCN2C(=O)c2ccc(F)cc2)[C@@H](CO)N3)c1 | -0.166% |
| C[C@@H]1CN([C@@H](C)CO)C(=O)CCCn2cc(nn2)CO[C@@H]1CN(C)S(=O)(=O)c1ccccc1C#N | -0.156% |
| COc1ccc(NC(=O)N[C@@H]2CC[C@H](CC(=O)NC3CCC3)O[C@H]2CO)cc1 | -0.109% |
| COCC(=O)N1CC2(CN(C(=O)c3cccnc3)C2)c2c([nH]c3cc(OC)ccc23)[C@H]1CO | -0.173% |
| NS(=O)(=O)c1ccc(NC(=O)COC(=O)c2c3c(nc4ccccc24)/C(=C\c2ccc4c(c2)OCO4)CCC3)cc1 | -0.081% |
| O=[N+]([O-])c1cc2ccccc2nc1-c1ccccc1 | 42.3% |
| Cc1cccc(C)c1NC(=O)C1(N(C(=O)c2ccccn2)c2ccc(O)cc2)CCCCC1 | 43% (active) |
| O=C(c1ccc(F)cc1)N1CC2(C1)[C@H](c1ccccc1)[C@@H](CO)N2Cc1ccccn1 | -0.271% |
| CC(=O)Nc1ccc(/C=N/Nc2ccc(C(=O)c3c(C)cc4ccccn34)cc2[N+](=O)[O-])cc1 | -0.063% |

| SMILES | activity (Tm shift, normalised) |
| --- | --- |
| COc1ccccc1NC(=O)N1[C@H](C#N)[C@H](c2ccccc2)[C@H]1CO | 1.69% (active) |
| O=C(Cc1ccncc1)NCC[C@H]1CC[C@@H](NC(=O)Nc2ccc(Cl)cc2)[C@@H](CO)O1 | -0.005% |
| C[C@@H]1CCCCO[C@H](CN(C)Cc2ccccc2)[C@@H](C)CN([C@H](C)CO)C(=O)c2cc(NC(=O)Cc3ccccc3)ccc2O1 | 0.467% |
| O=S(=O)(c1ccccc1)c1nc(-c2ccccc2F)oc1NCc1cccnc1 | 44.2% (active) |
| COc1ccccc1OCCOc1ccc(/C=C2\C(=N)N3N=C(C)SC3=NC2=O)cc1 | -0.133% |
| O=C(Nc1ccccc1C(=O)Nc1ccncc1)c1ccc([N+](=O)[O-])cc1 | -0.016% |
| Cn1cc(C(=O)c2ccc(Cl)cc2Cl)cc1C(=O)NN | -0.308% |
| Fc1ccc(-c2ccc(NCCN3CCOCC3)nn2)cc1 | -0.028% |
| CC(=O)N1[C@@H](CO)[C@H](c2ccccc2)[C@@H]1CN(C)C(=O)CN1CCOCC1 | 0.01% |
| O=C(N/N=C/c1ccc([N+](=O)[O-])cc1)c1c[nH]c2ccccc12 | 1.58% (active) |
| Cc1ccc(S(=O)(=O)N(C)C)cc1NC(=O)c1ccccc1Br | -0.075% |
| Cn1c(=O)c2cc(S(=O)(=O)NCCC(=O)Nc3ccc(F)cc3F)ccc2n(C)c1=O | 43.3% (active) |
| CC=Cc1ccc2n(c1=O)C[C@H]1[C@H](CO)[C@@H](C(=O)NCc3ccncc3)N(Cc3cncnc3)[C@@H]21 (mixture of isomers) | -0.145% |
| COc1cc(C(=O)N2CCN(C/C=C/c3ccccc3)CC2)cc(OC)c1C | 0.444% |
| CC(=O)Nc1ccccc1-c1cn(CC(=O)N2CCOCC2)nn1 | -0.164% |
| Cc1ccc(-c2ccc3c(c2)O[C@H](CN(C)C(=O)CC2CC2)[C@@H](C)CN([C@H](C)CO)S3(=O)=O)cc1 | -0.566% |
| O=C(Nc1cccc(F)c1)NC1CCCCCCC1 | 0.32% |
| Cc1noc(C)c1NC(=O)N[C@H]1C=C[C@@H](CC(=O)Nc2ccccc2)O[C@H]1CO | -0.156% |
